This is a sample that favours compounds with a hit; in the whole collection about 3.8% have one here.
mIDH1 inhibitor: inhibitors of human mutant IDH1 R132H; O75874; IDH1-R132H enzyme, NADPH consumption, diaphorase/resazurin fluorescence; Potency, µM (series often up to 76.6 µM), without a hit: at the top dose activity change, negative = inhibition, usual class: inhibitors; hit rate 0.093% among 390,000; also: % is scaled to controls: 0 for no effect and ±100 for the full control effect; nearly all actives have a fitted effect of over 65% in size
Target sequence (O75874 whole entry R132H, stated change not applied): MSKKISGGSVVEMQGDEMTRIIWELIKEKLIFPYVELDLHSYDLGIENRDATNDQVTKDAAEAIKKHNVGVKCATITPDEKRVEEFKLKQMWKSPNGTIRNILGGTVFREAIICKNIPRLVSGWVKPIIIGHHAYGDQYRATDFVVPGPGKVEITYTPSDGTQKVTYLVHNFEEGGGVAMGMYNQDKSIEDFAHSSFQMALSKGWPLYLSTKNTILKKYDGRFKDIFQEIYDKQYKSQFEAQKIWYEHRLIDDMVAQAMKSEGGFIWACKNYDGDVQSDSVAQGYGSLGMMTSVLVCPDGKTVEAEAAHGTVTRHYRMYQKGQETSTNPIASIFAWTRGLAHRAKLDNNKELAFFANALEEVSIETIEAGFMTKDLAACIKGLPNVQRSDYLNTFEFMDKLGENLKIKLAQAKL
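IDH1-R132H (0.5 ug/mL dispensed) in pH 7.5 Tris buffer was preincubated 30 min with compound, then given a substrate mix of 0.016 mM NADPH and 2 mM alpha-KG for 80 min at room temperature; remaining NADPH was read by diaphorase/resazurin fluorescence.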
Nrf2 block: inhibitors of Nrf2 signaling. A549 ARE-Fluc reporter, luciferase luminescence, 18-24 h. Potency, µM (series often up to 46 µM), for the others: at the top dose activity change, negative = inhibition, hits mostly inhibitors. hit rate 2.1% among 360,000. AID 504444; also: % is scaled to controls: 0 for no effect and ±100 for the full control effect; nearly all actives have a fitted effect of over 60% in size
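Nrf2 activity is the BugLite luminescence, read 15 min after reagent at room temperature, following CellTiter-Fluor cytotoxicity readout (30 min, 37C). Compound titrations were applied for 18-24 h to 5000 A549 ARE_Fluc cells/well in 5% FBS OPTI-MEM.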
ELG1 repair inh: inhibitors of ELG1-dependent DNA repair in HEK293T cells; hit rate 2.3% among 330,000; Potency, µM (doses to about 46.1 µM), for the others: at the top dose activity change, negative = inhibition, usual class: inhibitors; HEK293T ELG1-luciferase reporter, luminescence, 16 h; DNA damage induced by 5-fluorouridine; also: % is scaled to controls: 0 for no effect and ±100 for the full control effect; nearly all actives have a fitted effect of over 55% in size
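Overnight (16 hr) co-exposure of 2,000 cells/well to 5-fluorouridine and compound at 37 °C preceded detection. Luciferase was quantified via ONE-Glo luminescence; loss of signal denotes inhibition.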
Nrf2 ARE act: activates Nrf2 signaling; Potency, µM (top dose mostly 46.1 µM), without a hit: at the top dose activation, actives largely listed as activators; AREc32 ARE-luciferase reporter (MCF7-derived line), luminescence, 24 h; hit rate 0.31% among 410,000; also: % of control where 0% means no effect; nearly all actives have a fitted effect of over 65% in size
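AREc32 cells carrying an ARE-driven firefly luciferase reporter were seeded at 1000 cells/well in OPTI-MEM with 5% FBS, then exposed to compound for 24 hr at 37 deg C. Luminescence was read with Steady-Glo after 30 min at RT.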
A549 tox: kills or reduces viability of A549 cells in Nrf2 counter-screen; AID 504648; hit rate 0.16% among 390,000; A549 ARE-Fluc cells, CellTiter-Fluor viability, 18-24 h; Potency, µM (top dose mostly 46 µM), for inactives: at the top dose activity change, negative = cytotoxicity, most hits filed as inhibitors; also: % is scaled to controls: 0 for no effect and ±100 for the full control effect
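A549 ARE-Fluc cells in 5% FBS OPTI-MEM, 5000 cells/well, rested 2 h then exposed to compounds in concentration-response for 18-24 h at 37 °C. Viability by CellTiter-Fluor fluorescence (Ex 405/Em 525) after 30 min; luciferase luminescence (BugLite, 15 min, RT) read afterwards.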
* hit, by the source's call; ? = inconclusive; nt = no result shown; ! = not confirmed by another sample; [ ] = remark or other dose. Calls follow the shape of the dose curve; as a rule, active = well fitted curve in the direction sought with a large enough effect; inconclusive = small, poorly fitted or top-dose-only effect, or another doubt; inactive = no such curve, though single readings can be large; an effect the other way counts as inactive or inconclusive. Potency is read from the fitted curve at half-maximal effect.

SMILES	mIDH1 inhibitor	Nrf2 block	ELG1 repair inh	Nrf2 ARE act	A549 tox
Cc1c(C(=O)N2CCCC2)oc2c1-c1nn(CC(=O)NC(C)c3ccccc3)cc1CC2 (stereo not given)	0.3%	18.4µM*	nt	0.6%	-4.4%
CCC(=O)N1CCCc2cc(S(=O)(=O)N3CCC(C(=O)NC4CCC(C)CC4)CC3)ccc21 (stereo not given)	4.0%	nt	nt	2.2%	8.0%
O=C1c2ccccc2C(=O)c2c(Nc3ccc(CCO)cc3)ccc(O)c21	-9.1%	?	14.6µM*	3.98µM*	?
COc1ccc(CC(=O)Nc2nc(-c3ccc(F)c(F)c3)cs2)cc1	-4.0%	?	20.6µM*	3.6%	-3.2%
CCOC(=O)C1CCCN(Cc2nc(N)nc(Nc3ccc(OC)cc3)n2)C1 (stereo not given)	0.6%	?	?	-0.9%	-0.9%
COc1ccc(NC(=O)c2c(NC(=O)C(F)(F)F)sc3c2CCCCC3)cc1	24.5%	1.84µM*	nt	7.5%	?
CCNC(=O)C1CCCN(C(=O)c2ccc(OC(F)F)cc2)CC1 (stereo not given)	nt	nt	nt	0.3%[9.22 µM]	nt
Cc1ccc(N2CCN(C(=O)CCc3c(C)nc4ncnn4c3C)CC2)c(C)c1	-4.8%	18.4µM*	nt	0.5%	1.4%
CC1CCc2c(sc(NC(=O)CCc3nc4ccccc4c(=O)[nH]3)c2C#N)C1 (stereo not given)	1.3%	?	12.0%	2.4%	4.8%
COc1ccc2sc(-c3ccc(S(C)(=O)=O)cc3)c(C(=O)NCCc3c[nH]c4ccccc34)c2c1	2.5%	5.1%	18.3µM*	4.0%	-0.3%
Cc1ccc(COc2ccc3oc(-c4ccccc4)c(C(=O)O)c3c2)cc1	nt	-13.1%	nt	0.6%	-0.8%
CCOC(=O)C1(CCOc2ccccc2)CCN(Cc2cccc3nonc23)CC1	9.9%	20.6µM*	?	-0.9%	-11.5%
O=C(NCc1cccnc1)C(=O)NCC(c1ccco1)N1CCN(c2ccc(F)cc2)CC1 (stereo not given)	2.2%	20.6µM*	-20.3%	1.8%	-5.2%
Cc1noc(C)c1C(=O)N1CCN(c2ccc(OCc3ccccc3)cc2)CC1	-3.0%	20.6µM*	-25.5%	-0.3%	-1.8%
CCOc1ccc(S(=O)(=O)n2cc(-c3ccc(F)cc3)c(N)n2)cc1	-9.6%	nt	-3.2%	0.1%	12.8%
N#C/C(=C(/O)c1ccc(Cl)c([N+](=O)[O-])c1)c1nc2ccccc2[nH]1	-16.9%	-12.1%	8.2µM*	9.1%	0.1%
O=C(/C=C/c1ccccc1[N+](=O)[O-])c1ccccc1Br	0.0%	16.4µM*	?	-3.7%	?
O=C(NC1CCCCC1)C(c1ccncc1)N(Cc1ccc2c(c1)OCO2)C(=O)c1cnsn1 (stereo not given)	9.0%	nt	-8.6%	2.7%	-5.0%
CCCn1c(SCC(=O)Nc2nc(-c3ccc(OC)cc3)cs2)nc2c1c(=O)n(C)c(=O)n2C	8.7%	14.4%	?	2.6%	35.4%
C[n+]1ccccc1/C=C/c1ccc(F)c(F)c1	-0.3%	-14.4%	-4.9%	0.2%[9.22 µM]	5.9%
CCOC(=O)N1CCN(Cc2nc3cc(NC(=O)C(C)C)ccc3n2C(C)C)CC1	1.5%	16.6%	nt	2.7%	-22.4%
Cn1c(=O)c2c(nc(CN3CCN(Cc4ccccc4)CC3)n2CCN2CCOCC2)n(C)c1=O	0.0%	7.6%	0.6%	0.0%	6.9%
CCO/C(=C/c1sc2ccc(OC)cc2[n+]1CCCS(=O)(=O)[O-])CC	3.2%	2.2%	-0.6%	-0.9%	-11.3%
O=C(O)c1cccc(NC(=O)c2cccc(S(=O)(=O)N3CCc4ccccc43)c2)c1	-3.2%	9.8%	?	3.5%	10.2%
CCCC1C2CN(C(C)C)CC=C2C(C#N)=C(N)C1(C#N)C#N (stereo not given)	?	6.51µM*	-19.2%	0.8%	?
C=CCn1c(SCC(=O)Nc2cccc(S(N)(=O)=O)c2)nc2sc(C)c(C)c2c1=O	?	16.4µM*	?	4.0%	?

Bioassay records deposited in PubChem BioAssay by National Center for Advancing Translational Sciences (NCATS).
